Data taken from paper PMC7862700, “An all-to-all approach to the identification of sequence-specific readers for epigenetic DNA modifications on cytosine”.

Legend:
Experiment in all cases: DAPPL (digital affinity profiling via proximity ligation, sequencing); 10 mM Tris-HCl pH 7.5, 50 mM NaCl, 1 mM DTT, 4% glycerol, room temperature, 30 min; GST-TFs on glutathione beads, 16-mer random dsDNA library, 0.1% formaldehyde crosslink after washing; high values mean tight binding
Details in all cases: protein: recombinant; tags: N-terminal GST; dsDNA, one strand shown
[1] = target: T1, FLI1 (Homo sapiens, UniProt Q01543 1-452)
T1 sequence: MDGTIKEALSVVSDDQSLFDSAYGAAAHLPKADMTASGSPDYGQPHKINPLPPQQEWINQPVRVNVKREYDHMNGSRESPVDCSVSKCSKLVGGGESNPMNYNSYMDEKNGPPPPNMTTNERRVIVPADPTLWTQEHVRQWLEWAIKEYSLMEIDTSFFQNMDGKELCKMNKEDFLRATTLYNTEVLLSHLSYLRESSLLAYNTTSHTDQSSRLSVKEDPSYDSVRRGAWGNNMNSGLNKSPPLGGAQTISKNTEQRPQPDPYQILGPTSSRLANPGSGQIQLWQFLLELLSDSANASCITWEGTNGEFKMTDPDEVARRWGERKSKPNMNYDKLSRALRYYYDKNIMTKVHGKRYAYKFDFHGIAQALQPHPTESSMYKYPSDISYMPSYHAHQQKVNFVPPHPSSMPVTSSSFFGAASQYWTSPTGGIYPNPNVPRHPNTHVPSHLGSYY
Summary of the method: (§1)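 GST fusions of human transcription factors were expressed in yeast and captured with glutathione beads. Once given DNA barcodes and pooled alongside a tag-only sample, they were incubated for 30 min at room temperature with 200 nmole of a random double-stranded 16-mer DNA library in Tris/NaCl/DTT/glycerol buffer, then washed, crosslinked (0.1% formaldehyde), proximity-ligated, PCR-amplified and sequenced on an Illumina NextSeq500. The binding signal of each hexamer is its read frequency for a factor divided by its frequency for the tag-only sample.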

[2] = target: T2, ELK1 (Homo sapiens, UniProt P19419 1-428)
T2 sequence: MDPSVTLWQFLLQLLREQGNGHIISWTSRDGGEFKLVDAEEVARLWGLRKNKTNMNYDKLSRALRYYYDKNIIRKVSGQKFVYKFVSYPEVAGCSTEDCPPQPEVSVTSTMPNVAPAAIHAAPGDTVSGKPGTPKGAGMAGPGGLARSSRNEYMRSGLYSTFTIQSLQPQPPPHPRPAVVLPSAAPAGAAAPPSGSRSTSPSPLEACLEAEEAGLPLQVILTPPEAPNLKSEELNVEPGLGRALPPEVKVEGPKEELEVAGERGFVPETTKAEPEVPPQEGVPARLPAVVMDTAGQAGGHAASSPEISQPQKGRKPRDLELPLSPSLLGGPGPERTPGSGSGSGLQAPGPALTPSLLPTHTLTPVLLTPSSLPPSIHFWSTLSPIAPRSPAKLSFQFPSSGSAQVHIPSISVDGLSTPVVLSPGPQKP
Summary of the method: as §1

[3] = target: T3, GABPA (Homo sapiens, UniProt Q06546 1-454)
T3 sequence: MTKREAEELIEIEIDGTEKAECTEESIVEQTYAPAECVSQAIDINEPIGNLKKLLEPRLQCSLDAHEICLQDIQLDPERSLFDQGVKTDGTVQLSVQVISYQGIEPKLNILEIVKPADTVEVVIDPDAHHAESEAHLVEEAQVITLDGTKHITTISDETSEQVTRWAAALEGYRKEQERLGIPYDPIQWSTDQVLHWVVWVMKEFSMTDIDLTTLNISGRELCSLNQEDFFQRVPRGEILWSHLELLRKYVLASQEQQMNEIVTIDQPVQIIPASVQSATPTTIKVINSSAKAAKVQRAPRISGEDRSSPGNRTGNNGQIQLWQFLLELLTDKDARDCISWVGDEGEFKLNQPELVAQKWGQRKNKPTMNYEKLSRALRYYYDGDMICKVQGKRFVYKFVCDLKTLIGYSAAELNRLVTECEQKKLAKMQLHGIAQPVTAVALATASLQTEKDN
Summary of the method: as §1

[4] = target: T4, ERG (Homo sapiens, UniProt P11308 1-479)
T4 sequence: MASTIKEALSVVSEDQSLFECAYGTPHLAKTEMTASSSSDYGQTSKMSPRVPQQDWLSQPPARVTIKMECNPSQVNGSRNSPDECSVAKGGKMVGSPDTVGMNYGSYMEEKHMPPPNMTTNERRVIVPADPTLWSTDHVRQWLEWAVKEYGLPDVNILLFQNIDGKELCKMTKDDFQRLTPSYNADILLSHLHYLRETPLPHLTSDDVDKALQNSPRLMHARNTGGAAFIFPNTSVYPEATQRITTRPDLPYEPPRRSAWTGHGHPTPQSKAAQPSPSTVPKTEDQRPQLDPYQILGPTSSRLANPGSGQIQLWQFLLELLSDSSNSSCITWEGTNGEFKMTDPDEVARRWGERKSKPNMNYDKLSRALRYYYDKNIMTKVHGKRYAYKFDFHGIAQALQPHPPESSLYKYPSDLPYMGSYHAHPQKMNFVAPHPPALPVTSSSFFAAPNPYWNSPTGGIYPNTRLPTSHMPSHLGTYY
Summary of the method: as §1

[5] = target: ELF1 (Homo sapiens, UniProt P32519 1-619)
ELF1, sequence (P32519 whole entry): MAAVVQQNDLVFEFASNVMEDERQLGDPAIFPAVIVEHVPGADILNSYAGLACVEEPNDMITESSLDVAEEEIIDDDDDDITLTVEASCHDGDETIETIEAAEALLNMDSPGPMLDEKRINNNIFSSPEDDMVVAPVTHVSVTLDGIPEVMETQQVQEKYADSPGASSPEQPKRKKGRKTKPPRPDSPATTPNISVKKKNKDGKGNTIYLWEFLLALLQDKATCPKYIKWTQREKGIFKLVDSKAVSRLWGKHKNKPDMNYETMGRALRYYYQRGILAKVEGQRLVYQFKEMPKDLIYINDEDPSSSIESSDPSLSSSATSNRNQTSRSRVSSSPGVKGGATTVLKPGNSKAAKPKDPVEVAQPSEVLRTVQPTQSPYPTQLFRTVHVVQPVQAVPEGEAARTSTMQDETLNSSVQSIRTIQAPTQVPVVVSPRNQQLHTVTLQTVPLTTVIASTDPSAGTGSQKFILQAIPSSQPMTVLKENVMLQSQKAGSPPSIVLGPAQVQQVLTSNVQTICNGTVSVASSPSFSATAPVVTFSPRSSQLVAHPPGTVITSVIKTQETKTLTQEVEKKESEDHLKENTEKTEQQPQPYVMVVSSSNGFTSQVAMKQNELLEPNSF
Summary of the method: as §1

[6] = target: T5, EHF (Homo sapiens, UniProt Q9NZC4 1-300)
T5 sequence: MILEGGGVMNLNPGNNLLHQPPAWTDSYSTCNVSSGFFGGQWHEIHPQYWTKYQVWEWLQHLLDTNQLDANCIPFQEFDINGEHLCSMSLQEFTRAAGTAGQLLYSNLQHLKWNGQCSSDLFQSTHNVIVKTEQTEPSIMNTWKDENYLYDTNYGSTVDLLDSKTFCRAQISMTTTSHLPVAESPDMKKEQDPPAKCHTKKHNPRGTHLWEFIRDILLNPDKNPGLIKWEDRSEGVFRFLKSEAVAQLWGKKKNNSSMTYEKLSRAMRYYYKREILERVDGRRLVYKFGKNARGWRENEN
Summary of the method: as §1

[7] = target: SPI1 (Homo sapiens, UniProt P17947 1-270)
Summary of the method: as §1

[8] = target: SPIB (Homo sapiens, UniProt Q01892 1-262)
SPIB, sequence (Q01892 whole entry): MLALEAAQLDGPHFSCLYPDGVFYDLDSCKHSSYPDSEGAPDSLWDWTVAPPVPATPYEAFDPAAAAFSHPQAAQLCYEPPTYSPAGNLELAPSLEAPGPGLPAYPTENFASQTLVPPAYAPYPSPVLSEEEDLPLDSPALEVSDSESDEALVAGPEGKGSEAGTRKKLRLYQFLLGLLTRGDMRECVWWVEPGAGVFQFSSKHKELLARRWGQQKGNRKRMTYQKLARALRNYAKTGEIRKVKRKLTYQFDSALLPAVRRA
Summary of the method: as §1

[9] = target: T6, ELK3 (Homo sapiens, UniProt P41970 1-407)
T6 sequence: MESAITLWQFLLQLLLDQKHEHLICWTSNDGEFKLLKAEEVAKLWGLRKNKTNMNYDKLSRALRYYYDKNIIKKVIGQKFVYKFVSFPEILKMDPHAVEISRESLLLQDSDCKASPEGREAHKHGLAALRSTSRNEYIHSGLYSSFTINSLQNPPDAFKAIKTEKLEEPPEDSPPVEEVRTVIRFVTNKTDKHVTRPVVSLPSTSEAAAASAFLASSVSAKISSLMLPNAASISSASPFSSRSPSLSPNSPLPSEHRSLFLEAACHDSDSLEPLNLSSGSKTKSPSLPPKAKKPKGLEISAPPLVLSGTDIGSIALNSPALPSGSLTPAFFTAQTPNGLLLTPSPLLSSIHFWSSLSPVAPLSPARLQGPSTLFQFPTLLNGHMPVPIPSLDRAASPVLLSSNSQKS
Summary of the method: as §1

ACATCA
binding signal [1]: 1.11 fold enrichment (6-mer frequency, TF over GST control)
binding signal [2]: 1.12 fold enrichment (6-mer frequency, TF over GST control)
binding signal [3]: 1.09 fold enrichment (6-mer frequency, TF over GST control)
binding signal [4]: 1.14 fold enrichment (6-mer frequency, TF over GST control)
binding signal [5]: 1.16 fold enrichment (6-mer frequency, TF over GST control)
binding signal [6]: 1.23 fold enrichment (6-mer frequency, TF over GST control)
binding signal [7]: 1.13 fold enrichment (6-mer frequency, TF over GST control)
binding signal [8]: 1.07 fold enrichment (6-mer frequency, TF over GST control)
binding signal [9]: 1.11 fold enrichment (6-mer frequency, TF over GST control)

TATGCG
binding signal [1]: 1.5 fold enrichment (6-mer frequency, TF over GST control)
binding signal [2]: 1.42 fold enrichment (6-mer frequency, TF over GST control)
binding signal [3]: 1.35 fold enrichment (6-mer frequency, TF over GST control)
binding signal [4]: 1.31 fold enrichment (6-mer frequency, TF over GST control)
binding signal [5]: 1.31 fold enrichment (6-mer frequency, TF over GST control)
binding signal [6]: 1.37 fold enrichment (6-mer frequency, TF over GST control)
binding signal [7]: 1.32 fold enrichment (6-mer frequency, TF over GST control)
binding signal [8]: 1.29 fold enrichment (6-mer frequency, TF over GST control)
binding signal [9]: 1.39 fold enrichment (6-mer frequency, TF over GST control)

AACTTC
binding signal [1]: 2.4 fold enrichment (6-mer frequency, TF over GST control)
binding signal [2]: 2.53 fold enrichment (6-mer frequency, TF over GST control)
binding signal [3]: 2.41 fold enrichment (6-mer frequency, TF over GST control)
binding signal [4]: 2.73 fold enrichment (6-mer frequency, TF over GST control)
binding signal [5]: 2.47 fold enrichment (6-mer frequency, TF over GST control)
binding signal [6]: 2.5 fold enrichment (6-mer frequency, TF over GST control)
binding signal [7]: 3.04 fold enrichment (6-mer frequency, TF over GST control)
binding signal [8]: 2.77 fold enrichment (6-mer frequency, TF over GST control)
binding signal [9]: 2.72 fold enrichment (6-mer frequency, TF over GST control)

AAATTA
binding signal [1]: 1.27 fold enrichment (6-mer frequency, TF over GST control)
binding signal [2]: 1.18 fold enrichment (6-mer frequency, TF over GST control)
binding signal [3]: 1.29 fold enrichment (6-mer frequency, TF over GST control)
binding signal [4]: 1.28 fold enrichment (6-mer frequency, TF over GST control)
binding signal [5]: 1.29 fold enrichment (6-mer frequency, TF over GST control)
binding signal [6]: 1.19 fold enrichment (6-mer frequency, TF over GST control)
binding signal [7]: 1.22 fold enrichment (6-mer frequency, TF over GST control)
binding signal [8]: 1.26 fold enrichment (6-mer frequency, TF over GST control)
binding signal [9]: 1.29 fold enrichment (6-mer frequency, TF over GST control)

TCCGGA
binding signal [1]: 2.58 fold enrichment (6-mer frequency, TF over GST control)
binding signal [2]: 2.53 fold enrichment (6-mer frequency, TF over GST control)
binding signal [3]: 2.37 fold enrichment (6-mer frequency, TF over GST control)
binding signal [4]: 3.19 fold enrichment (6-mer frequency, TF over GST control)
binding signal [5]: 2.3 fold enrichment (6-mer frequency, TF over GST control)
binding signal [6]: 2.86 fold enrichment (6-mer frequency, TF over GST control)
binding signal [7]: 2.39 fold enrichment (6-mer frequency, TF over GST control)
binding signal [8]: 2.69 fold enrichment (6-mer frequency, TF over GST control)
binding signal [9]: 2.67 fold enrichment (6-mer frequency, TF over GST control)

TCATGC
binding signal [1]: 1.17 fold enrichment (6-mer frequency, TF over GST control)
binding signal [2]: 1.22 fold enrichment (6-mer frequency, TF over GST control)
binding signal [3]: 1.19 fold enrichment (6-mer frequency, TF over GST control)
binding signal [4]: 1.11 fold enrichment (6-mer frequency, TF over GST control)
binding signal [5]: 1.11 fold enrichment (6-mer frequency, TF over GST control)
binding signal [6]: 1.15 fold enrichment (6-mer frequency, TF over GST control)
binding signal [7]: 1.07 fold enrichment (6-mer frequency, TF over GST control)
binding signal [8]: 1.2 fold enrichment (6-mer frequency, TF over GST control)
binding signal [9]: 1.1 fold enrichment (6-mer frequency, TF over GST control)

TGTAGC
binding signal [1]: 1.1 fold enrichment (6-mer frequency, TF over GST control)
binding signal [2]: 1.16 fold enrichment (6-mer frequency, TF over GST control)
binding signal [3]: 1.16 fold enrichment (6-mer frequency, TF over GST control)
binding signal [4]: 1.11 fold enrichment (6-mer frequency, TF over GST control)
binding signal [5]: 1.2 fold enrichment (6-mer frequency, TF over GST control)
binding signal [6]: 1.16 fold enrichment (6-mer frequency, TF over GST control)
binding signal [7]: 1.17 fold enrichment (6-mer frequency, TF over GST control)
binding signal [8]: 1.03 fold enrichment (6-mer frequency, TF over GST control)
binding signal [9]: 1.27 fold enrichment (6-mer frequency, TF over GST control)

GCGTTC
binding signal [1]: 1.07 fold enrichment (6-mer frequency, TF over GST control)
binding signal [2]: 1.06 fold enrichment (6-mer frequency, TF over GST control)
binding signal [3]: 1.08 fold enrichment (6-mer frequency, TF over GST control)
binding signal [4]: 1.03 fold enrichment (6-mer frequency, TF over GST control)
binding signal [5]: 1.12 fold enrichment (6-mer frequency, TF over GST control)
binding signal [6]: 1.06 fold enrichment (6-mer frequency, TF over GST control)
binding signal [7]: 1.08 fold enrichment (6-mer frequency, TF over GST control)
binding signal [8]: 1.12 fold enrichment (6-mer frequency, TF over GST control)
binding signal [9]: 1.13 fold enrichment (6-mer frequency, TF over GST control)
